A word on the viability: it is a read-out of living cells in per cent, often relative to untreated cells. A word on the inhibition: it is the relative decrease from the control value, in per cent.

Here are results for four molecules from PubChem BioAssay.

Test [1] is described as follows: P. berghei load reduction in hepatocytes – cell-based, HepG2, luciferase luminescence, HepG2 viability, primary screen (AID 624349; in the data active means parasite load remaining mostly below about 12%, no sharp cut-off; inactive means mostly above about 10%;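 further: 100% = mean of DMSO negative control wells on the same plate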). Conditions: P. berghei liver stage in HepG2, luciferase luminescence, concentration not given here; parasite load remaining: stronger effect = lower value; viability: measured here: HepG2 viability without parasites.
Test [2] can be described thus: signal quenchers or enhancers, Cy5 substrate/SSB – biochemical, NIH Clinical Collection, E. coli SSB, artefact control for HCV NS3 helicase inhibitor project (AID 743268). The conditions noted are these: Cy5-oligo bound E. coli SSB, fluorescence interference.
Test [3] deals with Hepatitis C virus NS3 helicase. Kind of test: blockers of NS3h binding to DNA – biochemical, fluorescence polarization, NIH Clinical Collection, primary screen (AID 743270). The conditions noted are these: NS3 helicase binding to Cy5-dT15 DNA, stronger effect = higher value, concentration not given here.
Test [4] addresses Single-stranded DNA-binding protein (Escherichia coli (strain K12)) (UniProt P0AGE0). Kind of test: SSB-ssDNA binding inhibitors – biochemical, fluorescence polarization, NIH Clinical Collection, counter-screen for HCV NS3 helicase inhibitor project (AID 743271; in the data active means inhibition above about 28%). Conditions: E. coli SSB-DNA binding, stronger effect = higher value, concentration not given here.
Test [5] in a line: compounds distorting NS3 helicase fluorescence signal – biochemical, NIH Clinical Collection, artefact control for HCV NS3 helicase inhibitor project (AID 743272).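 Further: HCV NS3 helicase with a Cy5 labelled single stranded DNA probe.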 Conditions: fluorescence interference counterscreen, HCV NS3 helicase assay; stronger effect = lower value. (Counterscreens check selectivity or assay interference.)
Test [6] is described as follows: Wnt pathway potentiators raising nuclear beta-catenin – imaging, WNT3A-conditioned medium, mouse C2C12, NPC library, primary screen (AID 1117326; in the data active means nuclear beta-catenin stimulation mostly above about 4.2%, no sharp cut-off; inactive means mostly below about 10%). Conditions: stronger effect = higher value.
The nature of test [7]: stimulators of insulin release from INS-1E, primary screen, cell-based, 5 mM glucose, NPC library (AID 1117329;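 active means compound raises insulin release from rat beta cells at 5 mM glucose, no numeric limit stated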). Conditions: rat INS-1E insulin secretion, at 10 µM, stronger effect = higher value.
Test [8] is described as follows: growth inhibition of GSK3B-pretreated HCT116 cells – cell-based, CellTiter-Glo, 0.2 to 20 µM (AID 1117336;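 active means compounds lowering colon cancer cell viability after pretreatment blocking the GSK3B kinase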). Conditions: HCT116 viability after GSK3B inhibitor, at 20 µM, stronger effect = higher value. Background: ATP-based viability assays read luminescence as a measure of living cells.
Test [9] in a line: inhibition of endothelial tube formation, primary screen, imaging, VEGF stimulated, CD31 staining, tube area, NPC library (AID 1117340;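 active means compound that reduces growth-factor-driven endothelial tube area in a mixed cell culture, no cutoff stated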). The conditions noted are these: VEGF-stimulated ADSC/ECFC co-culture, at 10 µM, stronger effect = higher value.
Test [10] in a line: GLP1 release stimulators, primary, NCI-H716, NPC library (AID 1117341;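 active means compound raises GLP1 secretion from the human gut endocrine cells, with no numeric limit stated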). The conditions noted are these: NCI-H716 cells, at 10 µM, stronger effect = higher value.
Test [11] is described as follows: HCT116 colon cancer cell growth inhibition, primary screen, CellTiter-Glo luminescence, NPC library (AID 1117342;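 active means compounds that lower survival of HCT116 colon cancer cells in the luminescence readout, no numeric limit stated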). The conditions noted are these: at 20 µM (top of the series).
A short description of test [12]: reduced SW480 viability measured with CellTiter-Glo, NPC library, primary (AID 1117343;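 active means compounds that lower viability of the colon cancer cells in the luminescence readout, with no numeric limit stated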). The conditions noted are these: CellTiter-Glo luminescence; at 20 µM (top of the series).
Test [13] can be described thus: NPC library primary testing for decreased DLD-1 cell viability via CellTiter-Glo (AID 1117346;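 active means compounds that lower survival of DLD-1 colon cancer cells in the luminescence readout, no cutoff given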). The conditions noted are these: DLD-1 viability, CellTiter-Glo luminescence; at 20 µM (top of the series).
Test [14] concerns the target 6-phosphogluconate dehydrogenase, decarboxylating (Homo sapiens) (UniProt P52209). In words: inhibition of human phosphogluconate dehydrogenase – biochemical, recombinant enzyme, NADPH absorbance, primary screen (AID 1159550;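 active means at least 20% inhibition of 6-phosphogluconate dehydrogenase activity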). Conditions: recombinant 6PGD, NADPH absorbance 341 nm; at 10 µM; stronger effect = higher value.
Test [15] in a line: viability loss with induced miR-34 in A549 – imaging, A549 dox-inducible miR-34, nuclei and caspase counts, primary screen (AID 1347080;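 active means compounds whose cell count with miR-34 switched on is under 0.7 times the count with it off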). The conditions noted are these: A549 miR-34 inducible, Hoechst nuclei count, 48 h.
A short description of test [16]: MELAS cybrid and Rieske KO viability enhancers – cell-based, MELAS cybrids, Rieske KO mouse fibroblasts, CellTiter-Glo, primary screen (AID 1508586;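 active means mean z-score across replicates of 1.96 or higher in either the MELAS or the Rieske mutant cell line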;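 further: z relative to plate mean and SD of compound and empty wells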). Conditions: low glucose.
Test [17] has as its target NAD(+) hydrolase SARM1 (Homo sapiens) (UniProt Q6SZW1). In words: blocking NAD cleavage by SARM1 SAM-TIR – cell lysate, NAD-Glo luminescence (AID 1508614;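 active means compound whose remaining NAD level is above about 45 nM, limit read from the data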). Conditions: SAM-TIR HEK293T lysate NADase, at 1 µM, stronger effect = higher value.
In test [18] the target is Mitogen-activated protein kinase 7 (Homo sapiens) (UniProt Q13164). In words: Gal4-ERK5 driven luciferase induction – cell-based, HTS, primary screen (AID 1508626;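 active means luciferase signal above three times the same-plate solvent-only control wells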;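 further: luciferase driven by Gal4-ERK5 fusion binding five Gal4 sites before minimal TATA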). Conditions: HeLa Gal4-ERK5 transactivation, 18 h, at 5 µM, stronger effect = higher value.
Chain of Mitogen-activated protein kinase 7 (Homo sapiens) (Q13164 whole entry, looked up, the tested form may be a part): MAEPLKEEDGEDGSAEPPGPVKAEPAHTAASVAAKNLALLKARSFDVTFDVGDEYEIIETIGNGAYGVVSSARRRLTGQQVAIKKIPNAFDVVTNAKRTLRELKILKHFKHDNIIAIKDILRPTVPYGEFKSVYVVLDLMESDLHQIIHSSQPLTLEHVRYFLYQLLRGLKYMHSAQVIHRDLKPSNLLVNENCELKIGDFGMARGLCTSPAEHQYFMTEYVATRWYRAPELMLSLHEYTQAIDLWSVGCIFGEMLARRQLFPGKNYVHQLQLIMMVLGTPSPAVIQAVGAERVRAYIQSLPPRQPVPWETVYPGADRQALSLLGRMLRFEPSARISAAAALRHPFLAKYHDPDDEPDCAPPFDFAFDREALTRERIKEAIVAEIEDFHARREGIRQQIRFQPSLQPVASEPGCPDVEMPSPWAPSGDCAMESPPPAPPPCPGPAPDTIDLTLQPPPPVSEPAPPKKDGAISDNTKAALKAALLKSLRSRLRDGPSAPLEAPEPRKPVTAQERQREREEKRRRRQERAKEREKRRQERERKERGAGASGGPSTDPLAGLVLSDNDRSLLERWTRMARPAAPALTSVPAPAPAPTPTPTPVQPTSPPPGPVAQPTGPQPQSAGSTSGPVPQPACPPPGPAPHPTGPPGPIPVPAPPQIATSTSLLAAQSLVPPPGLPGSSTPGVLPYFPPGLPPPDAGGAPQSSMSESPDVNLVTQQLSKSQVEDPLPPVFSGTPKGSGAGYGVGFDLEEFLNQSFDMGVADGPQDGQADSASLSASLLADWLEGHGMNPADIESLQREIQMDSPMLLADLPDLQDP
In the next test the test system is F380Y. Kind of test: BK channel mutant inhibitors and activators – cell-based, U2OS BacMam, thallium flux, beta subunits, selectivity assay, profiling panel (AID 1259406;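 active means thallium flux through the channel raised or lowered by more than 3 SD from vehicle-only wells, actives on both sides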;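 further: initial slope of Thallos dye fluorescence rise after thallium is added; log ratio against the mean of 0.3% DMSO vehicle wells on the same plate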). The conditions noted are these: U2OS BacMam BK variants, at 30 µM.
Where [19] appears, read: stronger effect = lower value, cell number ratio, induced over uninduced.
Where [20] appears, read: measured here: relative caspase fold change +Dox/-Dox.
[21] abbreviates: measured here: total cells with miR-34 induction, stronger effect = lower value.
The mark [22] stands for this setting: measured here: total cells without miR-34 induction.
Setting [23] is: MELAS cybrid survival, CellTiter-Glo 48 h, stronger effect = higher value.
Setting [24] is: Rieske KO mouse fibroblast survival, CellTiter-Glo 72 h.

“And” between values parts separate entries of the source, which are not always exact repeats. Equal entries are not always repeated. The source made the active and inactive calls. Unless noted, how the calls were made is not given here.

Chain of 6-phosphogluconate dehydrogenase, decarboxylating (Homo sapiens) (P52209 whole entry, looked up): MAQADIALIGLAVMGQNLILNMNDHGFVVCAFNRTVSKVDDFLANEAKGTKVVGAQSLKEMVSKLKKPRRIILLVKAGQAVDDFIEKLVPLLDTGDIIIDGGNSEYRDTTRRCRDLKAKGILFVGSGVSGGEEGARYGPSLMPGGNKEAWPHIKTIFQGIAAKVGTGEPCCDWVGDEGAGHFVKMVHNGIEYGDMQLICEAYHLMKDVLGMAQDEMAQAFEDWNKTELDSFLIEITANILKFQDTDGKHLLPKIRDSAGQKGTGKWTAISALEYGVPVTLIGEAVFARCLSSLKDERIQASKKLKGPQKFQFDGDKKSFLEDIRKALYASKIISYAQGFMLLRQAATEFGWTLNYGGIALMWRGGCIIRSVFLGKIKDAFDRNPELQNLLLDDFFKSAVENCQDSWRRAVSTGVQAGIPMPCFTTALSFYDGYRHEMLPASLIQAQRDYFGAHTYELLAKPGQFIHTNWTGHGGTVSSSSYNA
Chain of NAD(+) hydrolase SARM1 (Homo sapiens) (Q6SZW1 whole entry, looked up, the tested form may be a part): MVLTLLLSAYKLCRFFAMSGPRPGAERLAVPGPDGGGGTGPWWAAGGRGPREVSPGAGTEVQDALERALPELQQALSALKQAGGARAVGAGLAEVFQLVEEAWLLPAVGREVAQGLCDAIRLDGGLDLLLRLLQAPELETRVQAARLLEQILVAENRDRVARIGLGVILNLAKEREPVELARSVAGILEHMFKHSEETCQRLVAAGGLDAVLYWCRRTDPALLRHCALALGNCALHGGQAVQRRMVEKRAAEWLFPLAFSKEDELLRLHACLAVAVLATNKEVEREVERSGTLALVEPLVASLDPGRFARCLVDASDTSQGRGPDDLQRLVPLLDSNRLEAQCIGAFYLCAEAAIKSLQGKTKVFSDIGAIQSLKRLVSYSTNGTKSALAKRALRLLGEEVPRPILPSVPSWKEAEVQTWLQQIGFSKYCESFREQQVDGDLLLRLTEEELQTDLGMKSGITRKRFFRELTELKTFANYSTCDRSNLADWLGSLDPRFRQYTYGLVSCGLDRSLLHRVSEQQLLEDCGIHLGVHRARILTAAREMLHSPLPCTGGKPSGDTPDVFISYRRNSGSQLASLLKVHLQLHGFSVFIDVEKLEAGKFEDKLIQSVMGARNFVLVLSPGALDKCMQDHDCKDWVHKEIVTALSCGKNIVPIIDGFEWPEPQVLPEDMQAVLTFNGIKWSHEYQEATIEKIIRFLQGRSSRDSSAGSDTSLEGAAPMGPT

On to `C[C@H](CCC(=O)O)[C@H]1CC[C@H]2[C@@H]3C(=O)C[C@@H]4CC(=O)CC[C@]4(C)[C@H]3CC(=O)[C@]12C`, for which the parasite load remaining in [1] was 41.4% (inactive) and 59.6% (inactive). For the same molecule, the viability in test [1] is 47.4% and 73.1%. For the same molecule, the fluorescence ratio was 0.97 (inactive) in test [2] and 0.9 (inactive) in test [5]. Besides, the inhibition was 3.28% (inactive) in [3]; 2.76% (inactive) in [4]; -0.558% (inactive) and -4.79% (inactive) in test [14]. Besides, the nuclear beta-catenin stimulation in [6] (at 10 µM) is -0.3% (inactive); in test [6] (stimulation, at 2 µM), 0%. The insulin secretion stimulation in test [7] is 1.3% (inactive). Moreover, the viability decrease in test [8] was -1% (inactive). In addition, in [9], the tube area decrease is 15.1% (inactive). Besides, in test [10], the GLP1 secretion stimulation was 0.2% (inactive). For the same molecule, the inhibition of viability in test [11] was -5.2% (inactive). Moreover, the figures for the viability decrease (inhibition) in test [12] and in [13] were 5.6% (inactive) and -16% (inactive), respectively. In addition, the fold change in test [15] (setting [19]) is 0.903 (inactive); in test [15] (setting [20]) it was 1.51. In addition, the values for the cell count in test [15] (setting [21]) and in [15] (setting [22]) were 9210 and 10200, respectively. In addition, the values for the z-score in test [16] (setting [23]) and in [16] (setting [24]) were 1.02 (inactive) and 0.185, respectively. In addition, the remaining NAD in test [17] is 10 nM (inactive). Further, the luciferase signal in [18] is 100 AU (inactive) and 64 AU (inactive). Also, the log fold change Tl+ flux with F380Y was -0.0147 (inactive).
For the molecule `C[C@]12CCC(=O)C=C1CC[C@@H]1[C@@H]2[C@@H](O)C[C@@]2(C)[C@H]1CC[C@]2(O)C(=O)COC(=O)CCC(=O)O`, the parasite load remaining in [1] is 82.9% (inactive). The viability in test [1] is 105%. Also, the fluorescence ratio was 0.99 (inactive) in [2] and 1 (inactive) in test [5]. Besides, the inhibition was -1.36% (inactive) in test [3], -0.48% (inactive) in test [4] and 1.94% (inactive) in [14]. Further, the nuclear beta-catenin stimulation in [6] (at 10 µM) was 0.9% (inactive); in test [6] (stimulation, at 2 µM), 3%. The insulin secretion stimulation in test [7] was 1.4% (inactive). In addition, the viability decrease in test [8] was 0.2% (inactive). Further, the tube area decrease in test [9] was 5.6% (inactive). The GLP1 secretion stimulation in test [10] was -1.5% (inactive). For the same molecule, the inhibition of viability in test [11] is 6.6% (inactive). For the same molecule, the viability decrease (inhibition) in [12] is -13.6% (inactive); in test [13] it was 13.1% (inactive). The fold change was 0.985 (inactive) in [15] (setting [19]) and 1.65 in [15] (setting [20]). The cell count in test [15] (setting [21]) came to 7160; in test [15] (setting [22]) it was 7270. The remaining NAD in test [17] is 10 nM (inactive). The luciferase signal in test [18] is 96 AU (inactive). Moreover, the log fold change Tl+ flux with F380Y is 0.0328 (inactive).
In the case of `COc1ccc([C@@H]2Sc3ccccc3N(CCN(C)C)C(=O)[C@@H]2OC(C)=O)cc1`, the values for the fluorescence ratio in test [2] and in [5] were 0.95 (inactive) and 0.98 (inactive), respectively. Moreover, the inhibition in test [3] is -3.18% (inactive); in test [4], -2.76% (inactive); in test [14] it was -12.8% (inactive). In addition, the nuclear beta-catenin stimulation in [6] (at 10 µM) was 0.5% (inactive); in [6] (stimulation, at 2 µM), -0.4%. In [7], the insulin secretion stimulation is 1.15% (inactive). Besides, in test [8], the viability decrease was 17% (inactive). The tube area decrease in test [9] was -3.8% (inactive). Moreover, in [10], the GLP1 secretion stimulation is 2.5% (inactive). In addition, in [11], the inhibition of viability is 32.9% (inactive). The values for the viability decrease (inhibition) in test [12] and in [13] were 47.4% (inactive) and 32.3% (inactive), respectively. Moreover, the z-score was 0.628 (inactive) and 0.162 (inactive) in test [16] (setting [23]); -0.0359 and -0.282 in test [16] (setting [24]). The remaining NAD in test [17] was 10 nM (inactive). Besides, the luciferase signal in test [18] was 68 AU (inactive). For the same molecule, the log fold change Tl+ flux with F380Y was 0.0589 (inactive).
Regarding `C[C@]12CCC(=O)C=C1CC[C@@H]1[C@@H]2[C@@H](O)C[C@@]2(C)[C@H]1CC[C@]2(O)C(=O)CO`, the values for the fluorescence ratio in test [2] and in test [5] were 0.95 (inactive) and 0.93 (inactive), respectively. The figures for the inhibition in test [3], in test [4] and in test [14] were 0.45% (inactive), 5.62% (inactive) and -14.6% (inactive), respectively. The nuclear beta-catenin stimulation in test [6] (at 10 µM) is -0.3% (inactive); in test [6] (stimulation, at 2 µM), 0.1%. In addition, the insulin secretion stimulation in [7] is 1.1% (inactive). For the same molecule, the viability decrease in test [8] was -18.7% (inactive). Further, the tube area decrease in test [9] was 9.1% (inactive). Besides, in test [10], the GLP1 secretion stimulation was 1.8% (inactive). The inhibition of viability in [11] is -13.9% (inactive). Also, the viability decrease (inhibition) in [12] is 14.7% (inactive); in test [13], -6.7% (inactive). Besides, the z-score was -0.02 (inactive) and 0.332 (inactive) in test [16] (setting [23]); -0.00651 and 1.17 in test [16] (setting [24]). For the same molecule, the remaining NAD in test [17] was 10 nM (inactive). Also, in test [18], the luciferase signal was 124 AU (inactive). The log fold change Tl+ flux in the test on F380Y was 0.0399 (inactive).
